High-throughput results deposited in PubChem by National Center for Advancing Translational Sciences (NCATS).
DRD3 agonist: qHTS of D3 Dopamine Receptor Agonist: qHTS; 0.58% of 410,000 active; D3R DiscoveRx beta-arrestin cells, luminescence, 90 min; max activation, %; in the data active means max activation above about 30%
Target sequence (P35462 whole entry, looked up): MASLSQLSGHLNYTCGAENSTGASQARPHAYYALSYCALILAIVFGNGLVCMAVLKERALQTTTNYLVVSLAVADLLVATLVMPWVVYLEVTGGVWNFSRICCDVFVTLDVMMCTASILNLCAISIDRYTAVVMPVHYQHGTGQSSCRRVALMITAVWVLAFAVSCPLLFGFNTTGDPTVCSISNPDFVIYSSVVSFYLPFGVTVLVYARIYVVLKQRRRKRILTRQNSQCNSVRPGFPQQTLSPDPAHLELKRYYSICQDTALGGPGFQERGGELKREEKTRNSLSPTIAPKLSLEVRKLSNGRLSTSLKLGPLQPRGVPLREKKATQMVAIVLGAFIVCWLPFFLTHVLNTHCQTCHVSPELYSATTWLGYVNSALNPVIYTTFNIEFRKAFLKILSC
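Agonist mode: compounds and dopamine controls were applied to plated cells for 90 min at 37 degrees C after an overnight attachment at 1500 cells/well. Luminescent read-out followed 30 - 60 minutes at room temperature with DiscoveRx detection reagent.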
D3 antag: qHTS of D3 Dopamine Receptor Antagonist: qHTS | D3R cells, DiscoveRx beta-arrestin luminescence, antagonist mode; hits give low values | D(3) dopamine receptor (Homo sapiens), P35462 | 2.5% of 360,000 active | max response, negative = inhibition, %; in the data active means max response below about -50%; inconclusive means no clear call, values can overlap the other calls
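Cells expressing the human receptor were seeded at 1500 cells/well, incubated overnight at 37 degrees C in 5% CO2, then exposed to library compounds with dopamine controls for 90 minutes at 37 degrees C before luminescent detection.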
KB-3-1 tox: qHTS assay for MDR1-selective chemotherapeutics: Primary screen using the parental adenocarcinoma cell KB-3-1; 1.4% of 400,000 active; KB-3-1 viability, CellTiter-Glo ATP luminescence, 72 h; Potency, µM (titrated, usually from 46.1 µM), hits mostly cytotoxic; AID 1347075, 2019; further: nearly all actives have a fitted effect of over 60% in size
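Screening of KB-3-1 cells (DMEM, 10% FBS, phenol-red free) ran from lowest to highest compound concentration; after 72 h at 37 °C viability was read luminescently and curves fitted.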
SW480 rereplic: A quantitative high throughput screen for small molecules that induce DNA re-replication in SW480 colon adenocarcinoma cells. SW480 DNA re-replication, Hoechst DNA content imaging, 48 h. Potency, µM (highest dose often 46.1 µM), hits mostly activators. 1.8% of 340,000 active; further: nearly all actives have a fitted effect of over 55% in size
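Image-based DNA-content assay: after two days of treatment, nuclei were labelled with the DNA dye Hoechst and imaged, and hits were compounds raising the count of nuclei showing high fluorescence intensity.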
MCF10A rerep: A quantitative high throughput screen for small molecules that induce DNA re-replication in MCF 10a normal breast cells; AID 624296, 2012; Potency, µM (series often up to 46.1 µM), actives largely listed as activators; 2.9% of 350,000 active; MCF 10A DNA re-replication, Hoechst nuclear intensity, 48 h; further: nearly all actives have a fitted effect of over 50% in size
KB-V1 cytotox: qHTS assay for MDR1-selective chemotherapeutics: Primary screen using the drug-selected MDR subline cells KB-V1; KB-V1 MDR cells viability, CellTiter-Glo, 72 h; Potency, µM (series often up to 46.1 µM), hits mostly cytotoxic; 3.4% of 400,000 active; further: nearly all actives have a fitted effect of over 60% in size
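Cells of the MDR subline KB-V1 are plated, dosed with compound at multiple concentrations, and incubated 72 h at 37 degrees C; CellTiter-Glo is then added and luminescence read after 10 min.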
Large screens that a line does not name were inactive; ! = not active in a repeat. Most compounds without a hit are left out; they make up all but 8.9% or so of the library. Unless noted, the call rests on the fitted dose curve; in most records, active means well fitted curve in the direction sought with a large enough effect; inconclusive means small, poorly fitted or top-dose-only effect, or another doubt; inactive means no such curve, though single readings can be large; an effect the other way counts as inactive or inconclusive.

O=[N+]([O-])c1cccc(CN2CC=C(c3ccc(F)cc3)CC2)c1	D3 antag -98.8, KB-3-1 tox 9.2µM
C[C@H](CCC(=O)O)[C@H]1CC[C@@H]2[C@@H]3[C@@H](O)C[C@H]4C[C@@H](O)CC[C@@]4(C)[C@H]3CC[C@@]21C	none (no result: DRD3 agonist, D3 antag, KB-3-1 tox, KB-V1 cytotox)
CC(C)(C)OC(=O)N(CCc1ccccc1)Cc1ccc(OCc2cccc(NC(=O)c3ccccc3)c2)cc1	SW480 rereplic inconclusive
C[n+]1c2cc(N)ccc2cc2ccc(N)cc21	D3 antag inconclusive, KB-3-1 tox 10.3µM, KB-V1 cytotox 16.4µM
COCCCn1c(=O)/c(=C\c2ccccc2OC(F)F)s/c1=C(/C#N)C(=O)NCCOC	SW480 rereplic inconclusive, MCF10A rerep 15µM
Cc1ccc(C(C)C)c(OCC(=O)N2CCN(CCc3ccncc3)CC2)c1	none (no result: D3 antag, SW480 rereplic, MCF10A rerep)
C=CCN1C[C@H](C)N([C@H](c2ccc(C(=O)N(CC)CC)cc2)c2cccc(OC)c2)C[C@H]1C	none (no result: D3 antag, KB-3-1 tox, KB-V1 cytotox)
Cc1nnc(NC(=O)c2cccn(Cc3ccc(Cl)cc3)c2=O)s1	none (no result: D3 antag, SW480 rereplic, MCF10A rerep)
CCCCCCOc1ccc(CN2CCN(CCO)CC2)cc1	KB-3-1 tox inconclusive, SW480 rereplic inconclusive, MCF10A rerep inconclusive
COC(=O)c1ccc(COc2cc(C)cc3oc(=O)c4c(c23)CCCC4)o1	KB-V1 cytotox inconclusive
O=[N+]([O-])c1cccc(CN2CCN(Cc3ccc(Cl)cc3)CC2)c1	D3 antag -79, KB-V1 cytotox inconclusive
CC1CCC[C@H](O)CCCCCc2cc(O)cc(O)c2C(=O)O1 (some centres not stated)	KB-V1 cytotox 21µM
C/C(=C\c1ccc(N(C)C)cc1)[N+](=O)[O-]	KB-3-1 tox inconclusive, SW480 rereplic 5.8µM, MCF10A rerep 2.6µM, KB-V1 cytotox inconclusive
Cc1ccccc1-n1nc(C)c2c1NC(=O)CSC2c1ccc(N(C)C)cc1 (configuration not stated)	none (no result: D3 antag, SW480 rereplic, MCF10A rerep)
CN(Cc1cccc(-c2ccncc2)c1)C(=O)Oc1ccccc1Cl	KB-3-1 tox 14.6µM (no result: SW480 rereplic, MCF10A rerep)
CN(C)c1cccc(CN2CCN(c3ccccc3)CC2)c1	D3 antag -85 (no result: SW480 rereplic, MCF10A rerep)
Oc1ccc2[nH]cc(CCCCN3CC=C(c4ccccc4)CC3)c2c1	DRD3 agonist 55 (no result: D3 antag, KB-3-1 tox, KB-V1 cytotox)
CN(C)[C@@H](Cc1ccccc1)c1ccccc1	none (no result: DRD3 agonist, D3 antag, KB-3-1 tox, KB-V1 cytotox)
Cc1nnc2ccc(-c3cccc(C(F)(F)F)c3)nn12	KB-V1 cytotox 11.6µM
CN(C)c1ccc(C(=O)c2ccc(N(C)C)cc2)cc1	KB-3-1 tox inconclusive, SW480 rereplic 5.2µM, MCF10A rerep 6.5µM, KB-V1 cytotox inconclusive
C=C1[C@@H](C)[C@H]2[C@H](Cc3ccccc3)NC(=O)[C@]23OC(=O)/C=C/[C@H](O)CCC[C@@H](C)C/C=C/[C@H]3[C@@H]1O	DRD3 agonist 78, SW480 rereplic 5.8µM, MCF10A rerep inconclusive, KB-V1 cytotox inconclusive
CC(=O)c1cccc(OCC(O)CN2CC=C(c3ccccc3)CC2)c1 (configuration not stated)	DRD3 agonist 73, MCF10A rerep inconclusive, KB-V1 cytotox inconclusive
CCOP(=O)(OCC)c1nc(-c2cccc3ccccc23)oc1NCCc1ccc(OC)cc1	KB-3-1 tox inconclusive, SW480 rereplic 21µM, MCF10A rerep 10µM, KB-V1 cytotox 5.2µM
CCOC(=O)[C@]12Cc3cc4c(cc3[C@H]1N(Cc1ccccc1)C(=O)c1ccccc12)OCO4	D3 antag inconclusive, KB-3-1 tox inconclusive, KB-V1 cytotox inconclusive
O=P(O)(O)Cc1ccccc1OP(=O)(c1ccccc1)c1ccccc1	D3 antag inconclusive, KB-V1 cytotox 23µM
c1cc2ccc3cccc4ccc(c1)c2c34	none (no result: D3 antag, KB-3-1 tox, SW480 rereplic, MCF10A rerep, KB-V1 cytotox)
O=[N+]([O-])c1cc(C(F)(F)F)c(Cl)c([N+](=O)[O-])c1Nc1ncc(C(F)(F)F)cc1Cl	KB-3-1 tox 1.5µM, KB-V1 cytotox inconclusive (no result: DRD3 agonist, D3 antag, SW480 rereplic, MCF10A rerep)
CCOC(=O)c1oc2ccc(S(=O)(=O)n3nc(-c4ccc(Cl)cc4)cc3N)cc2c1C	KB-3-1 tox inconclusive, MCF10A rerep inconclusive
COc1cc([N+](=O)[O-])cc([N+](=O)[O-])c1N	none (no result: DRD3 agonist, D3 antag, SW480 rereplic, MCF10A rerep)
CC(C)(C)n1nnnc1C(CCc1ccccc1)N1CCC2(CC1)C(=O)NCN2c1ccccc1 (configuration not stated)	D3 antag -68, KB-3-1 tox inconclusive, KB-V1 cytotox inconclusive (no result: SW480 rereplic, MCF10A rerep)
O=c1oc(-c2cccc(C(F)(F)F)c2)nn1-c1ccc(C(F)(F)F)cn1	KB-3-1 tox inconclusive, MCF10A rerep inconclusive
NC(=O)c1cn(C2OC(CO)C(O)C2O)c2ncnc(N)c12 (configuration not stated)	KB-3-1 tox 0.021µM, SW480 rereplic 0.058µM, MCF10A rerep inconclusive, KB-V1 cytotox 0.0073µM!
CC1(C)C(C(=O)N2CCN(c3ccc(Cl)cc3)CC2)C1(C)C	none
Cc1ccc(-n2c(/C=C/c3ccccc3)nc3ccccc3c2=O)cc1Cl	none (no result: D3 antag, SW480 rereplic, MCF10A rerep)
COc1ccccc1CCNC1CCC(C(C)(C)C)CC1 (configuration not stated)	D3 antag -74.2, SW480 rereplic inconclusive, MCF10A rerep inconclusive
O=C(NCCN1CCC2(CC1)C(=O)NCN2c1cccc(F)c1)c1ccc2ccccc2c1	D3 antag -89, KB-3-1 tox inconclusive (no result: SW480 rereplic, MCF10A rerep)
ClC(Cl)Cl	none (no result: D3 antag, KB-3-1 tox, KB-V1 cytotox)
O=C(CN1CCCCC1)c1ccccc1	none (no result: DRD3 agonist, D3 antag, SW480 rereplic, MCF10A rerep)
O=[N+]([O-])c1ccccc1CN1CC=C(c2ccc(F)cc2)CC1	D3 antag -68.2, MCF10A rerep inconclusive
CC(C)(C)n1nnnc1C(c1ccccc1)N1CCC2(CC1)C(=O)NCN2c1ccccc1 (configuration not stated)	D3 antag -67 (no result: SW480 rereplic, MCF10A rerep)
CCCCOc1ccc(Cn2c(=O)oc3ccccc32)cc1	MCF10A rerep inconclusive
CC12CCC(O)CC1CCC1C2CCC2(C)C(C3=CC(=O)OC3)CCC12O (configuration not stated)	KB-3-1 tox 1.2µM, SW480 rereplic 5.8µM, MCF10A rerep inconclusive, KB-V1 cytotox 0.73µM
COCC(=O)N(c1c(C)cccc1C)C(C)C(=O)OC (configuration not stated)	none (no result: D3 antag, KB-3-1 tox, KB-V1 cytotox)
CCc1cc(OC)c(C[C@@H](C)N)cc1OC	none (no result: D3 antag, KB-3-1 tox, SW480 rereplic, MCF10A rerep, KB-V1 cytotox)
O=[N+]([O-])c1cccc(NP(=O)(N2CC2)N2CC2)c1	SW480 rereplic inconclusive, MCF10A rerep inconclusive
CCOC(=O)C1(CCOc2ccccc2)CCN(C2Cc3ccccc3C2)CC1	KB-3-1 tox inconclusive, MCF10A rerep 9.2µM, KB-V1 cytotox inconclusive
C[C@H]1O[C@@H](O[C@H]2[C@@H](O)C[C@@H](O[C@H]3[C@@H](O)C[C@H](O[C@H]4CC[C@@]5(C)[C@H](CC[C@@H]6[C@@H]5CC[C@]5(C)[C@@H](C7=CC(=O)OC7)CC[C@]65O)C4)O[C@@H]3C)O[C@@H]2C)C[C@H](O)[C@@H]1O	KB-3-1 tox 0.01µM, KB-V1 cytotox inconclusive (no result: DRD3 agonist, D3 antag, SW480 rereplic, MCF10A rerep)
Cc1cccc(OCC(O)CN2CC2)c1 (configuration not stated)	none (no result: SW480 rereplic, MCF10A rerep)
CCOP(=O)(OCC)c1nc(-c2cccc3ccccc23)oc1N1CCOCC1	MCF10A rerep inconclusive, KB-V1 cytotox inconclusive
